# Experimental data from PubChem BioAssay (Tox21).
# Results filed as inconclusive are left out. A number with no mark means an inactive call. Calls of active or inactive are those of the source. Calls come from the whole dose curve; as a rule, active = well fitted cell-killing curve with a large enough effect in the repeat runs; inconclusive = weak or mixed curves, or effect the other way; inactive = flat fitted curve, though single readings scatter.
# Assay: cAMP Responsive Elements (CRE) small molecule antagonists, cell-based qHTS assay: qHTS cell viability counter screen (AID 2060913); note: nearly all actives have a fitted effect of over 40% in size
# Conditions: CRE-bla HEK293T viability, CellTiter-Glo luminescence, 5 h; series mostly up to 92.4 µM; viability change, negative = cytotoxic: at the top concentration
# Summary of the method: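 CRE-bla HEK293T cells were seeded in assay medium with 10% dialyzed FBS, incubated 18 hrs at 37 C, then exposed to compounds plus 0.25 uM final NKH477 for 3 hrs. Viability was read by CellTiter-Glo luminescence after 30 min, in the same wells.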
# % is set by controls: 0 for no effect and ±100 for the full control effect.
Structure (SMILES),"viability change, negative = cytotoxic",Potency
Cc1nn(-c2cc(NS(C)(=O)=O)c(Cl)cc2Cl)c(=O)n1C(F)F,-1.84%,
OCCN(CCO)CCO,,inactive
Cc1ccc(N)cc1N,,inactive
Cc1cnc2c(C(=O)O)c(Cl)ccc2c1,-1.06%,
Nc1ccc(Br)cc1,,inactive
ClSC(Cl)(Cl)Cl,4.36%,
FC(Cl)(Cl)Cl,2.08%,
CN(C)NC(=O)CCC(=O)O,,inactive
NC(=O)CN1CCCC1=O,,inactive
CN1C[C@H](C(=O)N[C@]2(C)O[C@@]3(O)[C@@H]4CCCN4C(=O)[C@H](Cc4ccccc4)N3C2=O)C=C2c3cccc4[nH]cc(c34)C[C@H]21,,inactive
Clc1cccc(SC2CCNCC2)n1,-1.69% [at 42.5 µM],
Cc1ccc(N=C=O)cc1N=C=O,,inactive
N[C@@H]1C[C@H]1c1ccccc1,10.4% [at 42.5 µM],
CCCCNC(=O)OCC#CI,-12.8%,
CCCCCCCC(=O)Cl,-5.75%,
N[C@@H](Cc1ccc(N(CCCl)CCCl)cc1)C(=O)O,,inactive
CON(C)C(=O)Nc1ccc(Cl)c(Cl)c1,,inactive
II,-15.9%,
Nc1ccc(Cc2ccc(N)c(Cl)c2)cc1Cl,12.2%,
CCCCOC(=O)c1ccccc1C(=O)OCCCC,,inactive

Structure (SMILES),"viability change, negative = cytotoxic",Potency
CCOP(=S)(OCC)SCS(=O)(=O)C(C)(C)C,-14.6%,
CCN(CC)CCOC(=O)C(O)(c1ccccc1)c1ccccc1,-3.4% [at 42.5 µM],
c1ccc(N2CCNCC2)cc1,5.21% [at 42.5 µM],
c1cc2c3c(cccc3c1)CC2,,inactive
COC(=O)N(C(=O)N1CO[C@@]2(C(=O)OC)Cc3cc(Cl)ccc3C2=N1)c1ccc(OC(F)(F)F)cc1,-16.1%,
O=[N+]([O-])/N=C1\NCCN1Cc1ccc(Cl)nc1,,inactive
CC(C)C(Br)C(=O)NC(N)=O (centres undefined),3.94% [at 42.5 µM],
c1cc[c]([Hg][c]2ccccc2)cc1,-0.23%,
CC(C)(O)c1cnn2c(-c3ccc(F)c(-c4c(F)cccc4C#N)c3)cnc2n1,5.01%,
COc1ccc2c3c1O[C@H]1[C@@H](O)C=C[C@H]4[C@@H](C2)N(C)CC[C@@]341,,inactive
O=C1C[C@@H]2OCC=C3CN4CC[C@]56c7ccccc7N1[C@H]5[C@H]2[C@H]3C[C@H]46,-0.031% [at 42.5 µM],
C#CCO,3.21%,
c1cncc([C@@H]2CCCCN2)c1,-6.27%,
C1CS1,-7.74%,
c1ccc(C2CO2)cc1 (centres undefined),,inactive
O=c1[nH]c2ccccc2n1CCCN1CCC(n2c(=O)[nH]c3cc(Cl)ccc32)CC1,-13.5% [at 42.5 µM],
CNC(=O)Oc1cccc2c1OC(C)(C)O2,,inactive
N#C/C=C/c1ccccc1,6.57%,
CCCCCCCCCBr,-0.586%,
